This is an account of results in PubChem BioAssay (NCATS).

Records with an inconclusive call do not appear. Activity calls are given as the source filed them. The call rests on the fitted dose curve; in most records, active means well fitted inhibition curve with a large enough effect; inconclusive means small, poorly fitted or top-dose-only effect; inactive means flat fitted curve, though single readings scatter.

What all share (experiment): qHTS profiling for inhibitors of Plasmodium falciparum proliferation (AID 504749); further: nearly all actives have a fitted effect of over 60% in size
Holding throughout (conditions): P. falciparum in erythrocytes, SYBR Green DNA, 72 h; series mostly up to 28.7 µM
A general note: In qHTS, concentration-response curves come from the screen itself.

The test system of one assay is C2A. The essentials: (§1)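 Quantitative HTS: compounds pinned into medium, infected erythrocytes added (0.3% parasitemia, 2.5% hematocrit), 72 h culture at 37 C under 5% CO2. Saponin/Triton lysis with SYBR Green I, overnight RT, then fluorescence read.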
In a further assay the test system is CP185. In a few lines: as §1
The subject of a further assay is CP191. The essentials:
as §1

The test system of another assay is CP192. In a few lines:
as §1

Another assay relates to CP194. The essentials:
as §1

The test system of the next assay is CP201. In a few lines: as §1
Another assay concerns CP203. The essentials:
as §1

The test system of the next assay is CP211. The essentials: as §1
The next assay deals with CP215. The essentials:
as §1

The subject of another assay is CP217. The essentials: as §1
Potency means the concentration at half of the fitted maximal effect.

In the case of `CCCCCCCCCCCCCCC[C@H](O)[C@H](N)CO`, the outcome in the assay with C2A, with CP185, in the assay with CP194, with CP201, with CP211 and in the assay on CP215 was inactive. In the assay on CP217, the result was inactive. For the same molecule, the Potency entry with CP191, in the assay with CP192 and in the assay with CP203 was “inactive” throughout.
In the case of `CC(C)NC[C@H](O)COc1ccc(CC(N)=O)cc1`, the call in the assay on C2A, with CP185, in the assay on CP194, in the assay on CP201, in the assay with CP211 and with CP215 was inactive. The molecule was classed as inactive in the assay on CP217. Moreover, the Potency entry in the assay on CP191, in the assay with CP192 and in the assay with CP203 was “inactive” in each case.
With `CC(O)C(O)[C@H]1CNc2nc(N)[nH]c(=O)c2N1` (stereo partly drawn), the result in the assay on C2A, in the assay on CP185, in the assay with CP194, with CP201, in the assay with CP211 and in the assay on CP215 was inactive. The molecule was classed as inactive in the assay with CP217. The Potency result in the assay with CP191, in the assay with CP192 and in the assay with CP203 was “inactive” throughout.
Take `CN1C2CCC1CC(OC(c1ccccc1)c1ccccc1)C2` (stereo not drawn): the outcome with C2A and with CP211 was inactive. The Potency result in the assay with CP192 and with CP203 was “inactive” throughout.
Turning to `CCCCCCCCCCCCCCCCCCOC[C@H](COP(=O)([O-])OCC[N+](C)(C)C)OC`, the molecule was called inactive in the assay with C2A, in the assay on CP185, in the assay on CP194, in the assay on CP201, with CP211 and in the assay with CP215. Besides, in the assay on CP217, the call was inactive. The Potency entry in the assay with CP191, in the assay on CP192 and with CP203 was “inactive” in each case.
Regarding `c1ccc(C2CN3CCSC3=N2)cc1` (stereo not drawn), the Potency was 7.94 µM (active) in the assay with CP191, 19 µM (active) with CP192 and 16.9 µM (active) in the assay on CP203. Further, in the assay with CP201, the call was inactive.
